# Bioassay records (PubChem)
# Rango dissoc inh: prevents RanGTP from dissociating the Rango-importin beta complex. O95149+P62826. Biochemical FRET Rango-importin beta, RanGTP-induced dissociation. Potency, µM (doses to about 46.1 µM), without a hit: at the top dose activity change, negative = inhibition. hit rate 0.071% among 340,000. AID 540253; also: potency is read from the fitted curve at half-maximal effect; % of control where 0% means no effect; nearly all actives have a fitted effect of over 45% in size
#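 Two FRET readings bracket the reaction: one 5 min after compound meets Rango–importin beta, another 45 min after RanGTP-RCC1 (0.6 uM Ran, 0.2 uM RCC1, 2 mM GTP) is added. Only the second defines inhibition.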
# IL2 activator: IL-2 activation; IL-2 activation reporter assay, cell-based qHTS; stimulated with anti-CD3/CD4/CD28 beads; in transgenic mouse T cells; activation, % (series mostly up to about 46 µM); hit rate 0.065% among 360,000; in the data active = activation above about 50%; inconclusive = mostly about 30% to 49%; also: 0% is about no effect
#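 Readout: EGFP and DsRed signals by fluorescent plate cytometry. Unstimulated transgenic mouse T cells received compound 60 min before antibody-bead stimulation, then incubated 18 h at 37 degrees C.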
# A-T KAP1 phos: potential ataxia-telangiectasia treatment. F2112 A-T fibroblasts, KAP-1 phosphorylation AlphaLISA; neocarzinostatin DNA damage 30 min before lysis. Potency, µM (top dose mostly 57.5 µM), for inactives: at the highest dose activation, hits mostly activators. hit rate 0.19% among 320,000; active = well fitted activation curve with a large enough effect; inconclusive = small, poorly fitted or top-dose-only effect; inactive = no such curve, though single readings can be large or run the other way; also: potency is read from the fitted curve at half-maximal effect; % of control where 0% means no effect; nearly all actives have a fitted effect of over 45% in size
#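 hTERT-immortalized A-T patient fibroblasts (F2112), 500 cells/well in OPTI-MEM, 1% FBS, got compounds for 60 min, then NCS for 30 min at 37C. Lysates were then assayed for phospho-KAP-1 by AlphaLISA (anti-pKAP1 donor, anti-KAP1 acceptor beads), 6 hr at 25C.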
# Rango-impB inh: Rango-importin beta binding inhibition; Q14974; Rango CFP/YFP FRET sensor + importin beta, 45 min; Potency, µM (doses to about 92.2 µM), for inactives: top-dose inhibition of complex formation; hit rate 0.031% among 340,000; AID 540263;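 also: potency is read from the fitted curve at half-maximal effect; 0% = DMSO wells and 100% = buffer wells lacking importin beta; nearly all actives have a fitted effect of over 15% in size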
# Target sequence (Q14974 whole entry, looked up): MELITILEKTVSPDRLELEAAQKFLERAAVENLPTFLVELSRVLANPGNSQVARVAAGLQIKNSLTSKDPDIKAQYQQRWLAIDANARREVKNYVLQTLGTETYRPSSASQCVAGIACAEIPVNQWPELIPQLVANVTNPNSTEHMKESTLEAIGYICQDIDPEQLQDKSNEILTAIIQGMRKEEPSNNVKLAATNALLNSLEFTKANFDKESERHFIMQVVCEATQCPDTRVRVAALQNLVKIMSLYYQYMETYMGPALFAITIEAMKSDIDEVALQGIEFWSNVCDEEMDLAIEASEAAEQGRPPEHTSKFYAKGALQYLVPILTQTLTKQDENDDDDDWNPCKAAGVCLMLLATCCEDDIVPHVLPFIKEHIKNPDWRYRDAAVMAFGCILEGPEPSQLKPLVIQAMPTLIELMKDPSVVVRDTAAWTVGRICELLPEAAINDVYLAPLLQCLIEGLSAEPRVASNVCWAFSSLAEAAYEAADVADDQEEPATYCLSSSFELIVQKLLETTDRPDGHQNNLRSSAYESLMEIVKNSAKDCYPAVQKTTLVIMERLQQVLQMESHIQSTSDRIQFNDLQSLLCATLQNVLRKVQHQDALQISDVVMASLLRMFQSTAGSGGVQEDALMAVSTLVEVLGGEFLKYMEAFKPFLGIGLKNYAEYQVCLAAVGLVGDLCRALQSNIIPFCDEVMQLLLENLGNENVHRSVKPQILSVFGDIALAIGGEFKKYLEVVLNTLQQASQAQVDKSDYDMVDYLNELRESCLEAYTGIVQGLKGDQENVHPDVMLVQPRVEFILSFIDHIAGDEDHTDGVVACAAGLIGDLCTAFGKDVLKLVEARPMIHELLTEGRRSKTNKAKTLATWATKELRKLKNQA
#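 FRET biosensor Rango (snurportin 1 IBB between N-terminal EYFP and C-terminal Cerulean), 50 nM in PBS/1 mM DTT/0.02% Tween-20/0.1% BSA, preincubated 5 min RT with compound; 0.125 microM importin beta added, 45 min RT, CFP/YFP FRET ratio read.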
# PKM2 activator: increases activity of human pyruvate kinase M2; P14618; purified PKM2, Kinase-Glo ATP luminescence, activation; response scale: 0% is enzyme alone, no compound; Potency, µM (doses to about 57.5 µM), for the others: top-dose activation, most hits filed as activators; hit rate 0.34% among 260,000; active = well fitted activation curve with a large enough effect; inconclusive = small, poorly fitted or top-dose-only effect; inactive = no such curve, though single readings can be large or run the other way; also: potency is read from the fitted curve at half-maximal effect; % is scaled to controls: 0 for no effect and ±100 for the full control effect; nearly all actives have a fitted effect of over 55% in size
#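 ATP formation by purified human PK-M2, quantified via coupled luciferase luminescence after 1 h at room temperature with 0.1 mM ADP and 0.5 mM PEP final.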
# The depositor's hits bear a star; ? = inconclusive; . = no result given; [ ] = another dose, or the depositor's remark. An excerpt weighted towards active compounds, which were near 0.59% of everything screened. Unless noted, calls follow the shape of the full dose curve.
SMILES,Rango dissoc inh,IL2 activator,A-T KAP1 phos,Rango-impB inh,PKM2 activator
CCCCCCN(C(=O)CCCCCN1C(=O)NC(C2CCCCC2)C(C(=O)OCc2ccccc2)=C1C)C(C(=O)NCCCC)c1ccc(OCC(=O)OC)c(C(=O)OC)c1 (stereo unspecified),.,.,.,.,1%
FC(F)Oc1ccc(-n2cc(-c3ccc(Cl)cc3)[n+]3c2CCCCC3)cc1,2%,0,14µM*,-3%,-2%
Cc1cc2nc3n(c2cc1C)CC1CC(C(=O)NCc2ccccc2)N(C)C31 (stereo unspecified),-19%,0,10%,0%,.
Cc1cccc(OCCSc2nc3c([nH]2)c(=N)ncn3Cc2ccccc2)c1,3%,-1,-1%,-4%,4%
CCCN(CCC)c1ccc(/C=C/c2ccc3cc(OCC)ccc3n2)cc1,?,-4,28µM*,?,3%
Cc1ccc(SCCC(=O)N2CCN(S(=O)(=O)c3ccccc3)CC2)cc1,6%,-4,-3%,-2%,.
CCOC(=O)N1CCC(N2C(=O)c3ccccc3C2Nc2ccc3c(C)cc(=O)oc3c2)CC1 (stereo unspecified),-12%,-1,40µM*,-6%,-22%
N#C/C(=C\c1ccc(-c2ccccc2)cc1)c1nc(-c2ccco2)cs1,?,79*,3%,0%,-1%
CCn1cc(C(=O)NCc2ccco2)c2cc(OC)c(OC)cc2c1=O,-3%,-4,.,4%,-3%
C(=C\c1nccc2c1[nH]c1ccccc12)/c1ccccc1,16µM*,-2,22µM*,?,-7%
O=C(Cc1ccccc1)NC1CCN(S(=O)(=O)c2ccc(C(=O)O)cc2)CC1,10%,-1,0%,1%,0%
Cc1ccccc1NC(=O)CSc1nnc(NC(=O)C2CC2)s1,4%,-1,10%,-1%,3%
O=C(CN1c2ccccc2S(=O)(=O)c2ccccc21)NCc1ccc(F)cc1,3%,-2,-7%,0%,.
COC(=O)CSc1nc2cc(C)ccc2cc1C#N,-6%,103*,1%,?,2%
CC(C)(C)N(Cc1ccccc1)C(=O)COC(=O)C1CC(=O)N(Cc2ccccc2)C1 (stereo unspecified),-5%,-2,.,?,.
O=C(Nc1cccc(S(=O)(=O)C(F)(F)F)c1)[C@@H]1O[C@H](CO)[C@@H](O)[C@H]1O,.,0,.,.,.
O=c1c2sccc2nc(SCc2cc(=O)n3cc(Br)ccc3n2)n1Cc1ccccn1,-13%,3,3%,?,7.9µM*
CCOC(=O)c1cnc2ccccc2c1Nc1cccc(C(=O)O)c1,-8%,80*,-3%,0%,3%
COc1ccc(N2C(=O)[C@@H]3[C@H](C2=O)[C@H]2C=CC=NN2[C@@H]3C(=O)Nc2ccc(Cl)cc2)cc1,?,0,2%,0%,8.9µM*
COc1ccc(C2c3c(ncn(CCN4CCOCC4)c3=N)Oc3ccc4ccccc4c32)cc1OC (stereo unspecified),4%,-2,9%,-3%,20µM*
CN(C(=O)c1cc(C(=O)N(C)c2ccccc2)cc([N+](=O)[O-])c1)c1ccccc1,1%,2,40µM*,0%,1%
Cc1ccc(S(=O)(=O)Nc2ccc(O)c3cccnc23)cc1,-5%,0,-3%,3%,10µM*
N#C/C(=C\c1ccc(Cl)cc1)c1nc(-c2ccco2)cs1,5%,-2,4%,-4%,-5%
COc1cc(NC(=O)Nc2nnc([C@H]3C[C@H](O)[C@@H](CO)O3)s2)cc(OC)c1OC,.,2,.,.,.
COc1ccc(-n2cc(-c3ccccc3)[n+]3c2CCCCC3)cc1,-11%,0,7%,-2%,-1%
SMILES,Rango dissoc inh,IL2 activator,A-T KAP1 phos,Rango-impB inh,PKM2 activator
CCn1nc(NC(=O)c2ccccc2)c2cc3cccc(C)c3nc21,?,1,22µM*,?,2%
CC1(C)N=C(N)N=C(N)N1c1cccc(CN)c1,13%,0,28µM*,0%,-1%
Cc1ccc(S(=O)(=O)N2C[C@H]3C(=O)C[C@@H](c4ccccc4)N(S(=O)(=O)c4ccc(C)cc4)[C@H]3C[C@H]2c2ccccc2F)cc1,.,-1,.,.,.
O=S(=O)(NCCCO)c1ccc2c(c1)Cc1cc(S(=O)(=O)NCCCO)ccc1-2,0%,1,-1%,1%,13µM*
O=S(=O)(c1ccc2c(c1)OCCO2)N1CCN(S(=O)(=O)c2c(F)cc(F)cc2F)CC1,2%,-1,14%,0%,.
CCN1C(=O)c2cccc3c(S(=O)(=O)N(C)C)ccc1c23,.,-4,.,.,.
CCCCNC(=O)C1(C)CCN1C(=O)c1ccc(OC)c(F)c1 (stereo unspecified),.,0,.,.,.
Cc1csc(SCC(=O)N2CCN(S(=O)(=O)c3ccccc3)CC2)n1,-8%,0,4%,1%,32µM*
NC(c1ccc(F)c(F)c1)c1nc(-c2cc(F)cc(F)c2)cs1 (stereo unspecified),.,1,.,.,.
COc1ccc(S(=O)(=O)NC(=O)C2(C)CCN2C(=O)Cc2cc(F)ccc2F)cc1 (stereo unspecified),.,0,.,.,.
COc1ccc(S(=O)(=O)NCc2c(-c3ccccc3)noc2C)c(OC)c1,11%,0,1%,3%,28µM*
O=[N+]([O-])c1ccccc1/C=C/C=N/n1c(-c2ccccc2F)n[nH]c1=S,1%,0,25µM*,4%,-5%
CC#CC(=O)N1CCC(C(=O)Nc2ccc(Oc3ccccc3)nc2)CC1,2%,-3,6%,-1%,-1%
O=C(Nc1ccc(Cl)cc1)[C@@H]1[C@@H]2C(=O)N(c3ccc4ccccc4c3)C(=O)[C@@H]2[C@H]2C=CC=NN21,-18%,0,1%,-1%,?
CCCc1cc(C(=O)Nc2ccccc2SC)no1,7%,-2,40µM*,-3%,-7%
CC(C)C(C(=O)O)N1C(=O)/C(=C/C=C/c2ccco2)SC1=S (stereo unspecified),0.0052µM*,-2,-14%,?,9%
O=C(NC1CC1)C1=C[C@@H](c2csc3ccccc23)C[C@@H](OCCCCO)O1,2%,0,13%,3%,14µM*
COc1ccc(-c2noc(CCC(=O)Nc3cccnc3)n2)cc1,0%,0,0%,3%,.
Cc1csc(SCC(=O)N2CCN(S(=O)(=O)c3ccc(Cl)cc3)CC2)n1,-28%,-2,1%,-1%,?
Cc1ccc(S(=O)(=O)Nc2cccc(C(=O)NCc3cccnc3)c2)cc1F,-12%,-3,-6%,1%,.
O=C(Cn1ncc2c3ccccc3n(Cc3ccccc3F)c2c1=O)N1CCN(c2ccccn2)CC1,-5%,-5,6%,-1%,1%
